# Assay outcomes: PubChem, several laboratories
# Sampled rows, rich in hits. Any-hit rate of the full collection: about 2.4%.
# ANO1 block: TMEM16A chloride channel inhibitors, primary screen, cell-based, HTS; 310,000 compounds, 1.2% hits; AID 588511, 2011; Anoctamin-1 (Mus musculus), Q8BHY3; normalized B-score (activity score, 25-100; higher = stronger inhibition) at 10 µM; HEK293 TMEM16A/YFP iodide influx fluorescence, ionomycin;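 active = ratio plate-corrected score three or more library SD toward inhibition, starting fluorescence score within five deviations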;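 also: score derived from kinetic fluorescence span divided by baseline fluorescence per well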
# NOD2-RIPK2 inh: NOD2-RIPK2 binding disruptors in cells, primary screen, fluorescence, CHO cells, BLA complementation. Receptor-interacting serine/threonine-protein kinase 2 (Homo sapiens), O43353. inhibition, % at 4.98 µM. 360,000 compounds, 0.38% hits. CCF4 ratio; in the data active = inhibition above about 21%;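 also: 0% = vehicle only and 100% = reference blocker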
# TLR4-MyD88 BLA: inhibitors of TLR4-MyD88 association in cells, primary screen, cell-based, HeLa CL3-4, BLA complementation, FRET ratio; Toll-like receptor 4 (Homo sapiens) + Myeloid differentiation primary response protein …; HeLa CL3-4 TLR4/MyD88 BLA complementation; inhibition, % at 8.4 µM; 200,000 compounds, 0.18% hits; AID 861, 2007; in the data active = inhibition above about 25%;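 also: 0% = vehicle and 100% = reference inhibitor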
# TMEM16A act: TMEM16A chloride channel activators or potentiators, primary screen, cell-based, HTS | Anoctamin-1 (Mus musculus), Q8BHY3 | HEK293 TMEM16A/YFP-H148Q/I152L, iodide quench fluorescence; stronger effect = lower value | B-score at 10 µM | 340,000 compounds, 0.3% hits;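 active = fluorescence-ratio B-score plate-corrected deviation score at least 3 library SD below zero, with starting fluorescence score within 5 deviations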;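 also: channel opened by trigger with iodide after compound preincubation; score built on the fluorescence ratio of max minus min over baseline; more negative score means more quench and so TMEM16A activation or potentiation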
# m5-HT2A agonist: mouse Htr2a agonists via beta-arrestin recruitment, primary screen, cell-based, luminescence | CHO-K1 mHTR2A beta-arrestin complementation; percent of 30 µM serotonin response | activation, % at 7.6 µM | 360,000 compounds, 0.66% hits;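 active = activation above a run cutoff, the mean activation of all tested compounds plus 3 SD, cut at about 14% in these data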;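 also: 0% = plate median of compound wells and 100% = 30 µM serotonin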
# Target sequence (P35363 whole entry, looked up): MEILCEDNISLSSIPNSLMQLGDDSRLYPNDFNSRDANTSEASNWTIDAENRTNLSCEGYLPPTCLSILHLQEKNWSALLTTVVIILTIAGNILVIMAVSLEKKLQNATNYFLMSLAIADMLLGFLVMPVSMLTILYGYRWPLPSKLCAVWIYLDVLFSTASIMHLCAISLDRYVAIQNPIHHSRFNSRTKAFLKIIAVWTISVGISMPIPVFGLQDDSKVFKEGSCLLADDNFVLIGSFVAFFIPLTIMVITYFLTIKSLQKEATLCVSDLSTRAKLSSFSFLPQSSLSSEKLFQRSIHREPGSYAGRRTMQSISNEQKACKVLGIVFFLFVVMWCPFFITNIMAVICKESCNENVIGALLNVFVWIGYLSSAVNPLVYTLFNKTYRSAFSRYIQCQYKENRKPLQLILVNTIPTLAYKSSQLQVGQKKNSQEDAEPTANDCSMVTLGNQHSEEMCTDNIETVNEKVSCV
# TLR9-MyD88 block: inhibitors of TLR9-MyD88 association in cells, primary screen, cell-based, CHO, BLA complementation, fluorescence. Toll-like receptor 9 (Homo sapiens) + Myeloid differentiation primary response protein …. CCF4 FRET ratio. inhibition, % at 4.98 µM. 340,000 compounds, 0.21% hits. AID 504734, 2011;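 active = inhibition above the mean over all tested compounds plus 3 SD, cut at about 21% in these data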;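 also: 0% = DMSO only wells and 100% = clavulanate BLA inhibitor control wells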
# TMEM16A reconf: TMEM16A chloride channel inhibitors, confirmation, cell-based, re-confirmation. shares compounds with ANO1 block. 2,300 compounds, 39% hits. AID 652189, 2013. HEK293 TMEM16A/YFP-H148Q, iodide quench fluorescence; ionomycin added to raise cell calcium. inhibition, % at 10 µM;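 active = mean duplicate percent inhibition, scaled so buffer wells are 0 and the reference blocker 100, over three buffer SD above buffer mean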
# HEK293 Ca mobil: calcium mobilization in TMEM16A/YFP HEK293 cells, confirmation, counter-screen for TMEM16A inhibitor project | 2,300 compounds, 2% hits | AID 652231, 2013 | Fluo4 calcium mobilization | calcium response (% of ionomycin), % at 10 µM | shares compounds with ANO1 block;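 active = duplicate-averaged calcium signal over 20% of the ionomycin maximum, relative to buffer baseline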;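 also: each well's signal is peak minus trough fluorescence divided by its pre-addition baseline; 0% = buffer wells and 100% = ionomycin wells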
# Parental YFP cnt: iodide YFP quench changes in parental YFP-HEK293, counter-screen for TMEM16A inhibitor project, cell-based; shares compounds with ANO1 block; ionomycin; 2,300 tested, under 10 active; YFP ratio F(max-min)/F0 at 10 µM;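 active = yellow fluorescent protein signal ratio exceeding the buffer control mean by over 5 SD of those controls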;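 also: ratio is mean of duplicate wells from kinetic YFP trace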
# ClC-1 rat inh: ClC-1 chloride channel inhibition, selectivity assay for TMEM16A inhibitor project, cell-based, voltage-dependent ClC-1; shares compounds with ANO1 block; CHO ClC-1-YFP, iodide influx fluorescence quench; iodide control reads 0, buffer control 100; ratio percent, % at 10 µM; 2,300 tested, under 10 active; AID 652236, 2013;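 active = duplicate-mean ratio percent above the mean of iodide-only control wells, which defines zero, plus 5 of their SD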;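 also: higher percent means stronger block of ClC-1 iodide influx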
# An asterisk follows results filed as active; i = inactive; x = no result shown.
SMILES,ANO1 block,NOD2-RIPK2 inh,TLR4-MyD88 BLA,TMEM16A act,m5-HT2A agonist,TLR9-MyD88 block,TMEM16A reconf,HEK293 Ca mobil,Parental YFP cnt,ClC-1 rat inh
N#Cc1nc(COc2ccccc2F)oc1NCCCn1ccnc1,100*,-16,-5,x,-4,5,i,i,-1.2,-8
CN(C)S(=O)(=O)N1C(=O)c2ccccc2C1=O,i,-6,x,i,-1,-8,x,x,x,x
CC(C)C(=O)NNC(=O)c1c(O)c2ccccc2[nH]c1=O,i,0,x,i,3,-1,x,x,x,x
Cc1ccc(NC(=O)C(OC(=O)c2ccc(F)cc2)c2ccccc2)cc1Cl (configuration not stated),i,-11,-2,i,-5,0,x,x,x,x
COc1ccc(Br)cc1CSC(=N)N,i,2,19,i,-6,4,x,x,x,x
O=C(c1ccc(Cl)cc1)C1CCCN(Cc2ccc(Oc3ncccn3)cc2)C1 (configuration not stated),i,1,-2,i,-1,-9,x,x,x,x
O=C(O)CCn1c(C(=O)O)cc2sccc21,i,-115,1,i,6,7,x,x,x,x
CCN(c1ccccc1)S(=O)(=O)c1cc(NC(=O)COC(=O)C2CC2)ccc1Cl,100*,1,-9,i,-2,-8,i,i,-0.9,-4
O=S(=O)(NCCOCC(F)(F)C(F)F)c1ccc2oc3ccccc3c2c1,25*,-4,4,i,2,3,24%*,i,-0.92,-12
O=[N+]([O-])c1ccc(/C=C/C2=NN(c3ccccc3)C(c3ccco3)C2)cc1 (configuration not stated),i,4,17,i,-4,11,x,x,x,x
O=C(NCc1ccccc1)C(c1ccncc1)n1c(=O)c(-c2ccccc2)nc2ccccc21 (configuration not stated),x,-5,x,x,1,x,x,x,x,x
O=C(C1CC1)N1CCc2cc(S(=O)(=O)NCCCN3CCCCC3)ccc21,i,0,x,i,-2,-11,x,x,x,x
COCC(C)n1c(C)cc(C(=O)COC(=O)c2oc3ccccc3c2C)c1C (configuration not stated),100*,-3,-5,i,4,14,26%*,i,-0.89,-13
CCCCOc1nc2ccccc2nc1NS(=O)(=O)c1ccc(F)cc1,25*,-6,x,i,1,-16,i,i,-0.99,-11
CC(=O)Nc1nnc(-c2ccc3c(c2)CCCC3)o1,i,-18,-1,i,-5,3,x,x,x,x
CCc1ccc(S(=O)(=O)Nc2ccc(O)c3c(=O)cc(-c4ccccc4Cl)oc23)cc1,i,-13,x,i,-3,-4,x,x,x,x
